# “And” between values parts separate entries of the source, which are not always exact repeats. Identical values can stand only once. Inconclusive results are not listed. Where a call stands in place of a potency, no number is given. The source made the active and inactive calls. Unless noted, the call rests on the fitted dose curve; in most records, active means well fitted curve in the direction sought with a large enough effect; inconclusive means small, poorly fitted or top-dose-only effect, or another doubt; inactive means no such curve, though single readings can be large; an effect the other way counts as inactive or inconclusive.
# Tests used:
# [1] = AP1 Signaling Pathway (AID 357; active means well fitted curve in either direction with a large enough effect, not every such curve was filed as active;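 further: ME-180 reporter cells stimulated with EGF at its EC50 level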); conditions: ME-180 AP-1-bla reporter, EGF-induced, beta-lactamase ratio, 5 h
# Summary of the method: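 Cells are seeded overnight, exposed to compound titrations and an EC50 level of EGF for 5 hours at 37 °C, then loaded with CCF4 dye for 2.5 hours. Beta-lactamase activity under the AP-1 element is read as a blue/green ratio.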
# [2] = molecular target: Cytochrome P450 1A2 (Homo sapiens) (UniProt P05177); test: p450-cyp1a2 (AID 410; calls by dose curve; further: potency means the concentration at half of the fitted maximal effect); conditions: recombinant CYP1A2, luciferin-ME demethylation, luminescence; series mostly up to 57 µM
# Cytochrome P450 1A2 (Homo sapiens), sequence (P05177 whole entry, looked up): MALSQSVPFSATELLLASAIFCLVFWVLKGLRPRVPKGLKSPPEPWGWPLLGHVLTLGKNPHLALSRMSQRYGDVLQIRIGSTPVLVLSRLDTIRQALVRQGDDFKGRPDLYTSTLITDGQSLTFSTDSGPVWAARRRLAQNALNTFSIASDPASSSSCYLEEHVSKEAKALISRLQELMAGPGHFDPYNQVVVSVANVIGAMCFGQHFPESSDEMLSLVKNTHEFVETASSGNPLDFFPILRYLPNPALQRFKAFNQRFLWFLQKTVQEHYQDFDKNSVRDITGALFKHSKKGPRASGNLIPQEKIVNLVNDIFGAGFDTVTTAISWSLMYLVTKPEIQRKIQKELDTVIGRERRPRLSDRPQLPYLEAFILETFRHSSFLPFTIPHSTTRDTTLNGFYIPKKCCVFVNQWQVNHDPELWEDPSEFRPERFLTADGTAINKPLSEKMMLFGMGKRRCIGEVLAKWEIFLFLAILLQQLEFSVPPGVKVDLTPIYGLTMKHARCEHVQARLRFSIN
# Summary of the method: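 Human CYP1A2 (20nM) demethylated Luciferin-ME at its Km (100uM) in 100mM KPO4. After 10 min compound preincubation, NADPH regeneration ran the reaction 60 min at room temperature. Luciferin was read by luminescence, normalized to 57 uM furafylline.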
# [3] = NFAT Signaling Pathway (AID 444; active means well fitted curve in either direction with a large enough effect, not every such curve was filed as active;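 further: carbachol stimulus at about its EC50 of 1 µM final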); conditions: Jurkat NFAT-bla M1, carbachol, beta-lactamase ratio, 5 h
# Summary of the method: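 Jurkat cells with NFAT-driven β-lactamase reporter and co-expressed M1 receptor, stimulated with carbachol (final 1 uM, ~EC50), compound titration, 5 h at 37 °C. CCF4 loaded 1 h at RT; 460/530 nm ratio gave %activity and AC50.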
# [4] = Stat Signaling Pathway (AID 446; active means well fitted curve in either direction with a large enough effect, not every such curve was filed as active;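 further: ME-180 cervical cancer cells given 40 pM IL-6 alongside compound; SIE-controlled beta-lactamase reporter measured as 460/530 nm FRET emission ratio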); conditions: ME-180 SIE beta-lactamase reporter, IL-6 stimulated, 5 h
# Summary of the method: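 Screening format detects activators and inhibitors alike: ME-180 SIE-bla cells stimulated at 40 pM IL-6 for 5 hrs with compound, then dual-emission beta-lactamase read at 405 nm excitation.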
# [5] = molecular target: Glucocorticoid receptor (Homo sapiens) (UniProt P04150); test: GR-GFP Redistribution (AID 450;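 active means compounds whose dose series gives a full or clear partial fitted curve of increased nuclear translocation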; further: potency means the concentration at half of the fitted maximal effect); conditions: U2OS GR-GFP nuclear translocation, laser cytometry, 2 h
# Glucocorticoid receptor (Homo sapiens), sequence (P04150 whole entry, looked up, the tested form may be a part): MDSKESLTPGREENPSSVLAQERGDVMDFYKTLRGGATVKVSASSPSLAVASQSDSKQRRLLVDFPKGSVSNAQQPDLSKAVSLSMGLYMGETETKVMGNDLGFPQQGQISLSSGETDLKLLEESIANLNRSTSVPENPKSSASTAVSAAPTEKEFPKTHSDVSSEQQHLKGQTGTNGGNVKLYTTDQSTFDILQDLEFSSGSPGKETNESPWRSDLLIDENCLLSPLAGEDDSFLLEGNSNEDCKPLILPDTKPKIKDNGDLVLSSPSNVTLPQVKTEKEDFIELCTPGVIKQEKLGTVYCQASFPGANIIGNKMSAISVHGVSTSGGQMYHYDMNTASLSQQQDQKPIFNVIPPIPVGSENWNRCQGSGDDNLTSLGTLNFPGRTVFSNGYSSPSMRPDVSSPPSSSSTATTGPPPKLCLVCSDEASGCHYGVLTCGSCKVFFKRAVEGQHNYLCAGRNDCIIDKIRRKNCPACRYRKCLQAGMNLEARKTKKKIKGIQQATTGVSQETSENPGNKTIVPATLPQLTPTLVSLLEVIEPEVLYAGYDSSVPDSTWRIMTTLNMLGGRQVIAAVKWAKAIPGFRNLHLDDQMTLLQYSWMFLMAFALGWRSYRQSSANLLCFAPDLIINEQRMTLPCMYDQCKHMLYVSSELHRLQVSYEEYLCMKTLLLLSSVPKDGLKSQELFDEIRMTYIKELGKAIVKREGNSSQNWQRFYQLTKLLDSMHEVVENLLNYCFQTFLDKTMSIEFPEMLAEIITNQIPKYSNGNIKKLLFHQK
# [6] = molecular target: Glucocorticoid receptor (Homo sapiens) (UniProt P04150); test: GR-EFC Redistribution (AID 451; calls by dose curve; further: potency means the concentration at half of the fitted maximal effect); conditions: CHO-K1 GR-EFC translocation, beta-gal luminescence, 2 h
# Summary of the method: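 CHO-K1 cells expressing nuclear EA and GR-ED fragments of b-gal; compounds titrated up to 46 uM final, 2 h at 37 C. GR nuclear translocation read as complemented b-gal luminescence after 1 h RT detection.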
# [7] = molecular target: Mitogen-activated protein kinase 10 (Mus musculus) (UniProt Q61831); test: JNK3 AlphaScreen Assay (AID 530; active means well fitted curve in either direction with a large enough effect, not every such curve was filed as active;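 further: kinase came from lysate of stimulated human HepG2 cells; signal reports phosphorylation of biotinylated GST-cJun 1-79 at Ser73 with 10 µM ATP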); conditions: JNK3 lysate, c-Jun phosphorylation; series mostly up to 57.1 µM
# Summary of the method: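 qHTS format: compounds tested as titrations against IL-1beta/TNF-alpha-activated HepG2 lysate JNK3 with biotin-GST-cJun substrate and 10 uM ATP at room temperature. Loss of anti-phospho-cJun AlphaScreen signal indicates inhibition.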
# [8] = molecular target: 3',5'-cyclic-AMP phosphodiesterase 4B (Homo sapiens) (UniProt Q07343); test: qHTS Assay for Inhibitors of PDE-IV (AID 607; active means well fitted activation curve with a large enough effect in the main read-out, with a control signal flat, not every such curve was filed as active); conditions: HEK293 ACTOne CNG channel cells, membrane potential fluorescence; series mostly up to 22.9 µM
# 3',5'-cyclic-AMP phosphodiesterase 4B (Homo sapiens), sequence (Q07343 whole entry, looked up): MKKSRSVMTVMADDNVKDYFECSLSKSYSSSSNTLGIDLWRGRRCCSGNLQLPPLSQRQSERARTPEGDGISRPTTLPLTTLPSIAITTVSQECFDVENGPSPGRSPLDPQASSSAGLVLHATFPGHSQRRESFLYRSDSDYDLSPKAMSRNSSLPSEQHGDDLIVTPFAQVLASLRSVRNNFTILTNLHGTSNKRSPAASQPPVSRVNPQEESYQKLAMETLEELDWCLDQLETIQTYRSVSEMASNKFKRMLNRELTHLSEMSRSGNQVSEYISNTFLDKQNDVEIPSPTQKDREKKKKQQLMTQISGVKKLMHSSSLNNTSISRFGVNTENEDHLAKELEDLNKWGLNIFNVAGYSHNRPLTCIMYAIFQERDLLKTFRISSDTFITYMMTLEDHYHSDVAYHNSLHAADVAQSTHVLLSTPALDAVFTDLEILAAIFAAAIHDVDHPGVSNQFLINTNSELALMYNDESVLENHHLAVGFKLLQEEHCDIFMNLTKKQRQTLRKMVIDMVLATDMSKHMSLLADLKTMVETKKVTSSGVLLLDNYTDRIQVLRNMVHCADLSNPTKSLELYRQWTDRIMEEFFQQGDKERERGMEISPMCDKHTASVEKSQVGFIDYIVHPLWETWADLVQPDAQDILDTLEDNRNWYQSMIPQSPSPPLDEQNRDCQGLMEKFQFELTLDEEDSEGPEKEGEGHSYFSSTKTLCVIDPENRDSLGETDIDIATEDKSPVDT
# Summary of the method: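 The readout is membrane depolarisation from a cAMP-sensing CNG channel, detected with a potential dye at ex 535/em 590. Cells were HEK293-derived (endogenous PDE-IV) at 1000 cells/well, titrated up to 22.9 uM final.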
# [9] = molecular target: Cytochrome P450 3A4 (Homo sapiens) (UniProt P08684); test: qHTS Assay for Activators of Cytochrome P450 3A4 (AID 885); conditions: recombinant CYP3A4, Luciferin-PPXE luminescence, 60 min; series mostly up to 57.1 µM; further: nearly all actives have a fitted effect of over 65% in size
# Cytochrome P450 3A4 (Homo sapiens), sequence (P08684 whole entry, looked up): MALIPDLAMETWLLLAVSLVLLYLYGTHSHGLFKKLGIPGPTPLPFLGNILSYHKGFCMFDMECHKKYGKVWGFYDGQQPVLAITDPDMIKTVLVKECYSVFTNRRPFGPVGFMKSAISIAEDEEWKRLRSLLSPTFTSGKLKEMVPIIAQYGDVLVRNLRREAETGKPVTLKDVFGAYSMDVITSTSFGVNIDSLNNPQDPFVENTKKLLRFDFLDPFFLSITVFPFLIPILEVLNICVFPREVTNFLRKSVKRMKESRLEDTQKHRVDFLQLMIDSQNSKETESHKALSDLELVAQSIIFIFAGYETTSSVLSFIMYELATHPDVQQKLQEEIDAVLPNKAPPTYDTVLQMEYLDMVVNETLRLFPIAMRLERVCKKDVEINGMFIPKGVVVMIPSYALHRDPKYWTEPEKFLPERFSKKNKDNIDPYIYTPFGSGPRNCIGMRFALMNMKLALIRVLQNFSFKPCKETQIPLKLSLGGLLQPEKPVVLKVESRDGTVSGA
# Summary of the method: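 Steps: enzyme/substrate mix dispensed; compound added, 10 min RT; NADPH regeneration solution added, 60 min RT; luciferin detection buffer stops reaction; 20 min later luminescence measured.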
# [10] = molecular target: Cytochrome P450 2C19 (Homo sapiens) (UniProt P33261); test: qHTS Assay for Inhibitors and Substrates of Cytochrome P450 2C19 (AID 899); conditions: recombinant CYP2C19, luciferin-H EGE luminescence; series mostly up to 57.1 µM; further: potency means the concentration at half of the fitted maximal effect; nearly all actives have a fitted effect of over 60% in size
# Cytochrome P450 2C19 (Homo sapiens), sequence (P33261 whole entry, looked up): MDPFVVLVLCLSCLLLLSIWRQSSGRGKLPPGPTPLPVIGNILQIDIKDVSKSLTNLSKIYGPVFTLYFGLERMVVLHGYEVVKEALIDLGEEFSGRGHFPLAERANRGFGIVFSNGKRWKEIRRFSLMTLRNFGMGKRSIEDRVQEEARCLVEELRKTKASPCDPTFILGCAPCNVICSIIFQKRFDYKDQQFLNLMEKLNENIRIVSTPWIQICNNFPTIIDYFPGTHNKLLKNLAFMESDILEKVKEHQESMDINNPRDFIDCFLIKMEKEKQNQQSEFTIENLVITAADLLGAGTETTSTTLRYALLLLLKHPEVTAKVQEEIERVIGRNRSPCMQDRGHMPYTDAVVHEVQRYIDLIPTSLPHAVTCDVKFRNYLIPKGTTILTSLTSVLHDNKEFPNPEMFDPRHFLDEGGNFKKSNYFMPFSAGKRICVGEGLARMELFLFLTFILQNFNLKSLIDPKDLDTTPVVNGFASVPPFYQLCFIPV
# Summary of the method: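 Luminescent read-out of luciferin formed from Luciferin-H EGE (10uM, equal to KM). Enzyme 5nM in 50mM KPO4; compound added, 10 min at 37C, then NADPH regenerating system for 60 min at 37C. Full inhibition defined by 57uM ketoconazole.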
# [11] = molecular target: DNA dC->dU-editing enzyme APOBEC-3G (Homo sapiens) (UniProt Q9HC16); test: qHTS for inhibitors of Vif-A3G interactions: Validation (AID 588379); conditions: Vif-A3G protein interaction assay; series mostly up to 46.1 µM
# DNA dC->dU-editing enzyme APOBEC-3G (Homo sapiens), sequence (Q9HC16 whole entry, looked up): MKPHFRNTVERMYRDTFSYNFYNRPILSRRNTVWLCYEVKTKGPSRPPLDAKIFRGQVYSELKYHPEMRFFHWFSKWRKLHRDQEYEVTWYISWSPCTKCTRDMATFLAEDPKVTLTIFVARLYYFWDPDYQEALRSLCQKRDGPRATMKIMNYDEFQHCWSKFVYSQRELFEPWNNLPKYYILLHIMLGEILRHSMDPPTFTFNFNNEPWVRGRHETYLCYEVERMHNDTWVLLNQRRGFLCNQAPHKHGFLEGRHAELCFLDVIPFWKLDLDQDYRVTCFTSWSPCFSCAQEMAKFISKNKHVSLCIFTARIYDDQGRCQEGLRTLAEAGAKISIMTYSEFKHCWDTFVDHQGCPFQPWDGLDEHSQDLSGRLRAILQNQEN
# Summary of the method: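 HeLa cells stably expressing Vif and A3G-eYFP, 700 cells/well, incubated overnight at 37 deg C, then exposed to compound overnight at 37 deg C. Inhibition of Vif-mediated degradation read as increased yellow fluorescence (Ex 488/Em 500-530) by laser-scanning cytometry.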
# [12] = system: Zika virus NS2B-NS3 protease; test: Primary screen GU AMC qHTS for Zika virus inhibitors (AID 1347154); conditions: Zika NS2B-NS3 unlinked protease, AMC fluorogenic substrate; series mostly up to 54.1 µM; further: nearly all actives have a fitted effect of over 70% in size
# Summary of the method: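 Unlinked Zika NS2B hydrophilic domain–NS3 protease complex at 25 nM in 10 mM Tris-HCl pH 8.0, 0.01% Tween 20, with an AMC peptide substrate. Fluorescence change (340/450 nm) over 15 min at room temperature, normalized to controls, fitted to 4-parameter Hill.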
# [13] = Primary qHTS for small molecule stabilizers of the endoplasmic reticulum resident proteome: Secreted ER Calcium Modulated Protein (SERCaMP) assay (AID 1508630); conditions: SH-SY5Y GLuc-SERCaMP (Gaussia luciferase released on ER calcium loss) secretion, thapsigargin, luminescence; series mostly up to 38.4 µM
# Summary of the method: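 GLuc-SERCaMP-expressing SH-SY5Y cells, pretreated 16 h with compound, are challenged with thapsigargin to empty ER calcium stores; after 4 h, coelenterazine is added directly to the medium and luminescence is imaged.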
# [14] = molecular target: Guanine nucleotide-binding protein G(i) subunit alpha-1 (Homo sapiens) (UniProt P63096); test: qHTS Assay for Inhibitors of RGS12 GoLoco Motif Activity (Green Fluorophore) (AID 879); conditions: Galphai1/FITC-RGS12 GoLoco peptide, fluorescence polarization; series mostly up to 57.1 µM;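 further: negative values mean loss of peptide binding seen as reduced polarization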
# Guanine nucleotide-binding protein G(i) subunit alpha-1 (Homo sapiens), sequence (P63096 whole entry, looked up): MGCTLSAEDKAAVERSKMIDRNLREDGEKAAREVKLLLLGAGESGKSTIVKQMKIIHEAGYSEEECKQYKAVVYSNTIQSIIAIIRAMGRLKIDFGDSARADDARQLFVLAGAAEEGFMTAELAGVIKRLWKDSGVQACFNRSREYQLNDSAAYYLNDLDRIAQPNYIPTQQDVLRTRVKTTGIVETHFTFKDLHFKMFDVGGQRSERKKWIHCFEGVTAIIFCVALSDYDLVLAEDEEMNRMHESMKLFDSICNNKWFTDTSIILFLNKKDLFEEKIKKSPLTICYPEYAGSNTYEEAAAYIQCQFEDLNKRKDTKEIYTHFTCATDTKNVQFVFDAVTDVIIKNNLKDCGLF
# Summary of the method: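 Fluorescence polarization assay: 50 nM Gαi1 with 10 nM FITC-labeled RGS12 GoLoco peptide in 10 mM Tris pH 7.5, 150 mM NaCl, 0.1 mM GDP, 0.05% NP40, 10 min at room temperature with compound.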
# [15] = molecular target: Pyruvate kinase (Leishmania mexicana) (UniProt Q27686); test: qHTS Validation Assay for Inhibitors of Leishmania Mexicana Pyruvate Kinase (AID 945); conditions: purified L. mexicana pyruvate kinase, enzyme activity, E451W mutant enzyme; series mostly up to 57.5 µM
# Summary of the method: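 Read-out: luminescence from PKLight stop/detection reagent, data normalized to DMSO. Reaction: 0.2 nM E451W LmPYK, 0.5 mM PEP, 0.1 mM ADP, pH 7.2, 1 h room temperature.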
# [16] = molecular target: Pyruvate kinase PKM (Homo sapiens) (UniProt P14618); test: qHTS Assay for Activators of Human Muscle Pyruvate Kinase (AID 954; active means well fitted curve in the direction sought with a large enough effect, not every such curve was filed as active); conditions: purified human muscle pyruvate kinase, luciferase-coupled luminescence, 1 h; series mostly up to 57.5 µM
# Summary of the method: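 Reaction: 0.1 nM purified PKM2 with 0.5 mM phosphoenolpyruvate and 0.1 mM ADP, room temperature, 1 h. Readout: luciferase-based ATP luminescence after stop reagent. Activators judged against a 0.3 nM enzyme column.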
# [17] = molecular target: Alpha-galactosidase A (Homo sapiens) (UniProt P06280); test: Counterscreen for Glucocerebrosidase Inhibitors: qHTS Assay for Human alpha-Galactosidase at pH 4.5 (AID 992); conditions: purified enzyme, fluorogenic substrate; series mostly up to 76.9 µM
# Alpha-galactosidase A (Homo sapiens), sequence (P06280 whole entry, looked up): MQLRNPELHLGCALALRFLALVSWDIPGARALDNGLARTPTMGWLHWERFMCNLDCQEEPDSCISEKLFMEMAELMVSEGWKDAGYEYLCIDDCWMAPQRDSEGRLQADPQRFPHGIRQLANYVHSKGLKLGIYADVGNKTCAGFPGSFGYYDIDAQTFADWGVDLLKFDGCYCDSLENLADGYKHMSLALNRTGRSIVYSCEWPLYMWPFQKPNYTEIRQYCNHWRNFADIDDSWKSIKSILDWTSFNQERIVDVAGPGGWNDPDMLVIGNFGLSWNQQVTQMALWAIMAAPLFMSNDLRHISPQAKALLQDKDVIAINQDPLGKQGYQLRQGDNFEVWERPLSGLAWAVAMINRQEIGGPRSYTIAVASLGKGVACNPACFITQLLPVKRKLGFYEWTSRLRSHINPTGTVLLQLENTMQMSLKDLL
# Summary of the method: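 Concentration-response curves (0.7 nM to 77 uM final) were modeled with the Hill equation to give AC50. Reactions: 2 nM enzyme, 80 uM fluorogenic alpha-galactoside, pH 4.5 citric acid buffer, 20 min, room temperature.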
# [18] = molecular target: alpha-glucosidase (Oryza sativa, rice) (UniProt Q653V4); test: Counterscreen for Glucocerebrosidase Inhibitors: qHTS Assay for Rice alpha-Glucosidase at pH 5.0 (AID 997); conditions: rice alpha-glucosidase enzyme activity; series mostly up to 76.9 µM
# Summary of the method: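 Rice alpha-glucosidase (4 nM final) with 400 uM 4-methylumbelliferyl-alpha-D-glucopyranoside in citrate buffer pH 5.0, 20 min at room temperature, stopped at pH 10; fluorescence 365/440 nm, compounds 0.7 nM–77 uM, AC50 from Hill fits.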
# [19] = qHTS Assay for Lipid Storage Modulators (AID 1519; calls by dose curve); conditions: Drosophila S3 cells, BODIPY lipid droplet/cell ratio, laser cytometry, cells loaded with oleic acid
# Summary of the method: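 Cells seeded at 5,000 per well were treated with compounds over a concentration series and loaded with oleic acid (400 uM, as added). Lipid droplet fluorescence (488 nm excitation, 500-530 nm channel) was read by laser-scanning cytometry and normalized to 20 uM Triacsin C.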
# [20] = molecular target: Ubiquitin carboxyl-terminal hydrolase 1 (Homo sapiens) (UniProt O94782); test: Inhibitors of USP1/UAF1: Pilot qHTS (AID 504865); conditions: purified USP1/UAF1, Ub-rhodamine cleavage fluorescence; series mostly up to 114 µM;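 further: rhodamine fluorescence freed from ubiquitin-rhodamine substrate followed over time; top concentration of the series differs between compounds; nearly all actives have a fitted effect of over 35% in size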
# Ubiquitin carboxyl-terminal hydrolase 1 (Homo sapiens), sequence (O94782 whole entry, looked up): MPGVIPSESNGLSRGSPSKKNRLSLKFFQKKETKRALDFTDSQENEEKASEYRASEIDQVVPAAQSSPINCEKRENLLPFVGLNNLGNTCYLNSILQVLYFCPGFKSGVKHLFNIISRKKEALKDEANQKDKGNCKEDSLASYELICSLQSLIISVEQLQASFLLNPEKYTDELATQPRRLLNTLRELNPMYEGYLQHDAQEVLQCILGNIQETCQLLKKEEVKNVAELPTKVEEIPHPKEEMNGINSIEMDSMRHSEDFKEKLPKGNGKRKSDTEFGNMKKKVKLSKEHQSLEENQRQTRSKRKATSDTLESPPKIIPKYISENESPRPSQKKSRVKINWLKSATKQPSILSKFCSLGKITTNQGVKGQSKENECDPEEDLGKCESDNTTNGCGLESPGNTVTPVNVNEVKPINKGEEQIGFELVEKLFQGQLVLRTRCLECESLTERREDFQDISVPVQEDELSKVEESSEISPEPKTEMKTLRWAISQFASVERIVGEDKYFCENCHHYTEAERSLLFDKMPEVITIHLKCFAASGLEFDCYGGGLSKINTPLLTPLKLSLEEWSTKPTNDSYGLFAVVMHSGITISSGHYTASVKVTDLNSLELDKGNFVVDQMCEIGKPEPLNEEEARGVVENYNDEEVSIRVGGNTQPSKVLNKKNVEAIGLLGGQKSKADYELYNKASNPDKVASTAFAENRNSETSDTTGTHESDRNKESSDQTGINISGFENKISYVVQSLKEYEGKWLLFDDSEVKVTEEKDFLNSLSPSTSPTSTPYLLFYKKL
# Summary of the method: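 Deubiquitinase activity followed as kinetic rhodamine fluorescence release from 150 nM Ub-Rho. 1 nM USP1/UAF1 with compound, after 15 min room-temperature preincubation, in HEPES pH 7.8 buffer containing TCEP, EDTA, BSA and Tween-20.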
structure (smiles),measurement,setting,value
COc1cc(CNC(=O)CCCC/C=C\C(C)C)ccc1O,"activity change, negative = inhibition",[1]; at 17.2 µM (top of the series),7.68% (inactive)
same,Potency,[2],1.58 µM (active) and 2 µM (active) and 3.16 µM (active)
same,"activity change, negative = inhibition",[3]; at 17.2 µM (top of the series),-1.65% (inactive)
same,"activity, negative = inhibition",[4]; at 17.2 µM (top of the series),-15.5% (inactive)
same,Potency,[5],> 20.6 µM (inactive) and > 46 µM (inactive)
same,Potency,[6],> 20.6 µM (inactive) and > 46 µM (inactive)
same,Potency,[7],inactive
same,Potency,[8],inactive
same,Potency,[9],inactive
same,Potency,[10],7.94 µM (active) and 6.31 µM (active)
same,Potency,[11],inactive
same,Potency,[12],inactive
same,Potency,[13],inactive
C[C@H]1C=C2C=C[C@H](C)[C@H](CC[C@@H]3C[C@@H](O)CC(=O)O3)[C@H]2[C@@H](OC(=O)[C@@H](C)CCO)C1,Potency,[2],31.6 µM (active)
same,Potency,[6],> 46 µM (inactive)
same,Potency,[7],inactive
same,Potency,[9],inactive
same,Potency,[11],inactive
same,Potency,[12],inactive
same,Potency,[13],inactive
CCOC(=O)C1=C(C)NC(C)=C(C(=O)OC)[C@H]1c1cccc([N+](=O)[O-])c1,"activity change, negative = inhibition",[1]; at 38 µM (top of the series),-24.5% (inactive)
same,Potency,[2],15.8 µM (active)
same,"activity change, negative = inhibition",[3]; at 38 µM (top of the series),-17% (inactive)
same,"activity, negative = inhibition",[4]; at 38 µM (top of the series),17.9% (inactive)
same,outcome,[14],inactive
same,Potency,[10],1.26 µM (active) and 251 nM (active)
same,Potency,[15],inactive
same,outcome,[16],inactive
same,outcome,[17],inactive
same,outcome,[18],inactive
same,Potency,[11],inactive
same,Potency,[12],inactive
same,Potency,[13],inactive
C[C@H](CCC(=O)O)[C@H]1CC[C@H]2[C@H]3C(CC[C@]12C)[C@@]1(C)CC[C@@H](O)C[C@H]1C[C@H]3O (stereo not given in full),"activity change, negative = inhibition",[19]; at 57.5 µM (top of the series),-7.53% (inactive)
same,max response,[19]; measured here: cell count channel max response,14.2%
same,max response,[19]; measured here: lipid channel max response,5.28%
same,Potency,[20],inactive
same,Potency,[11],inactive
same,Potency,[12],inactive
same,Potency,[13],inactive
Cc1nccn1CC1CCC2C(C1=O)c1ccccc1N2C (stereo not given),Potency,[12],inactive
same,Potency,[13],inactive
C[C@@]12C(=O)OC(=O)[C@@]1(C)[C@@H]1CC[C@@H]2O1,Potency,[2],31.6 µM (active)
same,Potency,[5],> 46 µM (inactive)
same,Potency,[6],> 46 µM (inactive)
same,Potency,[8],inactive
same,Potency,[9],inactive
same,Potency,[20],inactive
same,Potency,[11],inactive
same,Potency,[12],inactive
same,Potency,[13],inactive
CCN(CC)CC1CCN(c2ncc3ncnc(Nc4ccc(F)c(Cl)c4)c3n2)CC1,Potency,[12],inactive
same,Potency,[13],inactive
CCOC(=O)[C@@]12C[C@@H]1/C(=N/O)c1ccccc1O2,"activity change, negative = inhibition",[1]; at 38 µM (top of the series),-6.63% (inactive)
same,Potency,[2],3.98 µM (active) and 316 nM (active)
same,"activity change, negative = inhibition",[3]; at 38 µM (top of the series),-7.55% (inactive)
same,"activity, negative = inhibition",[4]; at 38 µM (top of the series),-6.6% (inactive)
same,Potency,[5],> 46 µM (inactive)
same,Potency,[6],> 46 µM (inactive)
same,Potency,[7],inactive
same,Potency,[8],inactive
same,outcome,[14],inactive
same,Potency,[15],inactive
same,outcome,[16],inactive
same,outcome,[17],inactive
same,outcome,[18],inactive
same,Potency,[20],inactive
same,Potency,[11],inactive
same,Potency,[12],inactive
same,Potency,[13],inactive

# From PubChem BioAssay (NCATS)
